# Results taken from ChEMBL document CHEMBL3988442, “University of Dundee, Small-Polar-MMV Screening Library” (2021).
# The whole screen tested about 48,000 compounds, of which about 13,000 (27%) showed an effect of 50% or more. The list shows a part of the results.
# Tested on: Wolbachia pipientis
# Experiment: Anti-Wolbachia Cell-Based Screen
# Type: functional
# Set-up: scale not given: in the data most compounds retested in dose-response had high values
# Details: 5 µM
row,SMILES,Percent Effect
1,CC(C)CN1CCC2(C1)CN(S(=O)(=O)c1cn(C)cn1)C2.O=C(O)C(F)(F)F.O=C(O)C(F)(F)F,81.89%
2,Cc1cccc(CN2CCc3ncnc(N4CCCC4)c3CC2)n1.O=C(O)C(F)(F)F,88.17%
3,CN(C)c1cc(C(=O)NC2(c3cccc(F)c3)CCOCC2)ccn1,-10.5%
4,Cc1ccc(N2CCCC(N(C)Cc3cc(C)on3)C2)nn1 (stereo not given),-10.05%
5,CNC(=O)CCc1cc(C2CCN(c3cnccn3)CC2)nc(C)n1,127.7%
6,Cc1ccc(NC(C)C(=O)N(C)Cc2cccc(F)c2)cc1C(N)=O (stereo not given),-12.41%
7,Cc1nc(C2CCCN2CCCS(=O)(=O)N(C)C)no1 (stereo not given),-21.09%
8,Cc1ncsc1C(=O)NC1CCN(CCC(N)=O)CC1,-6.823%
9,Cc1ccnc(OC[C@]23COC[C@H]2CN(C(=O)C2=CCCCC2)C3)n1,104.7%
10,Cc1cc(C)cc(N(C)S(=O)(=O)c2cc3c(c(C(=O)O)c2)OCCO3)c1,-3.92%
11,O=C(NCCc1ccc(F)cc1)C1CN(C(=O)Cn2cncn2)C1,163.3%
12,CCN(C)S(=O)(=O)NC(C)c1cnc(N(C)C2CCCCC2)nc1C (stereo not given),-0.2104%
13,Cc1csc(CNC(=O)NC(C)c2ccc3c(c2)CCC(=O)N3)n1 (stereo not given),108.8%
14,O=C(c1ccncc1)N1CCC2(CC1)CCN(C(=O)c1cccnc1)C2,102.3%
15,COc1cccc(NC(=O)N2CC[C@@H]3CN(C)S(=O)(=O)[C@@H]3CC2)c1,108.6%
16,COc1cccc(NC(=O)NCC(Cc2cnn(C)c2)C(N)=O)c1 (stereo not given),2.392%
17,CC1COCCN1Cc1nc(-c2cccc(C(F)(F)F)c2)no1 (stereo not given),102.5%
18,Cc1ccnc(N2CCN(C3CCS(=O)(=O)C3)CC2)n1 (stereo not given),0.9659%
19,CCOCCC(=O)NCCNc1nccc(C(F)(F)F)n1,-1.225%
20,CN(Cc1cscn1)C1CCCN(c2cccnn2)C1 (stereo not given),95.91%
21,CCn1cc(S(=O)(=O)N2CCC(C)Sc3ccccc32)cn1 (stereo not given),-6.533%
22,CNC(=O)CN1CCC(NC2CSCCc3ccccc32)CC1 (stereo not given),0.2819%
23,Cc1cc(=O)[nH]c(SC(C)C(=O)N2CCC(NS(C)(=O)=O)CC2)n1 (stereo not given),-6.463%
24,O=C(Cn1c(=O)oc2ccccc21)NCC(O)c1ccc2c(c1)CCO2 (stereo not given),-5.514%
25,O=C(c1ccc(-n2cncn2)cc1)N1CCN(c2cnccn2)CC1,-5.785%

row,SMILES,Percent Effect
1,O=C(c1ccsc1)N1CC[C@H]2C[C@@H](c3nnc(C4CC4)o3)O[C@@H]2C1,4.587%
2,CC(OCC1CC1)C(=O)NCc1cccc(CN2CCN(C)CC2)c1 (stereo not given),14.4%
3,CN1CC(c2ccccc2)CC12CCN(C(=O)c1ccncc1)CC2 (stereo not given),-13.44%
4,COc1ccc(CN2CCC(O)(CN3CCCCC3)C2)c(C)c1 (stereo not given),1.46%
5,Cc1cnn(CCCOc2ccc3c(c2)OCO3)c1,-11.3%
6,COc1cccc(C(=O)N2CCN(CC(O)c3ccccc3)CC2)c1 (stereo not given),2.631%
7,Cc1cccc(N2CCN(CCNC(=O)C(C)n3cncn3)CC2)c1 (stereo not given),8.571%
8,O=C(CN(Cc1ccccc1)CC1CCOCC1)NC(=O)NC1CC1,17.45%
9,COc1cc(F)c(S(=O)(=O)N2c3ncccc3NC(=O)C2C)cc1OC (stereo not given),-16.51%
10,CC(C)C(=O)N1CCN(C(=O)CCc2nnc(-c3ccccc3)o2)CC1,-5.371%
11,CC(C)(C)CC(=O)Nc1ccc(S(C)(=O)=O)nc1,8.515%
12,O=C(NS(=O)(=O)c1cnn(-c2ccccc2F)c1)c1ccoc1,8.506%
13,CCOc1ccc(Cl)c(C(=O)N2CCN(CCO)CC2)n1,-4.151%
14,CCN(c1ccc(C(=O)NCc2ccnc(C)n2)cc1)C(C)C,-16.63%
15,C/C=C(\C)CN1C[C@@H](NC(=O)c2ccc(F)c(F)c2)C[C@H]1C(=O)NCC,-14.95%
16,O=C(CNc1cc(F)ccc1OCC1CCCO1)N1CCOCC1 (stereo not given),97.1%
17,C[C@@H]1CN(c2ccc(Cl)cn2)CC[C@@]1(O)C1CCOCC1,111.4%
18,CCc1nnc(N2C[C@@H](CN(C)CCO)[C@@H](CO)C2)s1,-3.241%
19,O=C1CCCC2(CCN(C(=O)c3cnccn3)CC2)N1,-3.096%
20,CNS(=O)(=O)CC1CCCN1c1ccc(Cl)cn1 (stereo not given),-0.6453%
21,Cc1ccc(C(=O)NCC2CCN(Cc3ccccc3C#N)C2)cn1 (stereo not given),-20.5%
22,CC(=O)N1CCC2(CCN(Cc3cccc(F)c3)CC2)CC1.O=C(O)C(F)(F)F,4.828%
23,CC(C)NC(=O)N1Cc2nccn2CC(CN2CCCC2)C1.O=C(O)C(F)(F)F (stereo not given),12.37%
24,COCCN1C(=O)[C@]2(CC[C@@H]3CN(Cc4ccccc4F)C[C@@H]32)N=C1C.O=C(O)C(F)(F)F,90.53%
25,CS(=O)(=O)N1Cc2cnn(CC3CC3)c2C(COCC2CC2)C1.O=C(O)C(F)(F)F (stereo not given),-10.17%

row,SMILES,Percent Effect
1,CC(=O)NC[C@@H]1C=C(C)[C@H](CC(=O)NCc2cccnc2)C[C@H]1C(C)C,-8.421%
2,CC(C)N1CCc2[nH]nc(C(=O)N3CCN(C)CC3)c2C1.O=C(O)C(F)(F)F.O=C(O)C(F)(F)F.O=C(O)C(F)(F)F,-19.75%
3,O=C(c1ccncc1)N1C[C@@H]2CC[C@H](C1)N(C(=O)N1CCOCC1)C2,7.35%
4,Cc1cc(CN(C)C(=O)NCc2ccco2)no1,6.91%
5,CNC(C(=O)N1CCC(c2nccn2C(C)C)CC1)c1ccccc1 (stereo not given),12.05%
6,COCCN1CCC(CN(Cc2ccncc2)C2CCCCC2)CC1,-7.976%
7,O=C(CC1CC1)NCc1cn2c(n1)CN(Cc1cccnc1)CC2.O=C(O)C(F)(F)F.O=C(O)C(F)(F)F,-16.83%
8,CC(=O)c1cc2ncc(C(=O)NC3CC3)cc2[nH]1,127.3%
9,O=S1(=O)C[C@@H]2[C@H](C1)N(Cc1cc(F)cc(F)c1)CCN2CCO,1.937%
10,Cn1ccc2ccnc(CC3CN(C(=O)C4CCC(F)(F)CC4)C3)c21,-0.631%
11,Cc1cnc(N2C[C@@H]3[C@@H](C2)OCC(=O)N3CC2CC2)nc1,5.534%
12,Cc1[nH]ccc1C(=O)NCC1CC(=O)N(CCc2ccccc2)C1 (stereo not given),5.345%
13,CCOc1cccc(CNC2CCCN(Cc3noc(C)n3)C2)c1 (stereo not given),100.5%
14,O=C(Cn1ccnc1)N1C[C@@H]2CC[C@H](Oc3ccccc3)[C@@H]2C1,-14.9%
15,CCOCC1CN(C(=O)N2CCCC2)Cc2cnn(C)c21 (stereo not given),85.37%
16,CC(C)(C)c1ncc(C(=O)N2CCN(C(=O)c3ccc[nH]3)CC2)c(O)n1,-10.28%
17,O=C(NC1CCN(c2ccc(-c3ccccc3F)nn2)C1)c1cc[nH]n1 (stereo not given),3.887%
18,CCc1ccc(CN(C)Cc2nc(COc3ccccc3)no2)nc1,78.29%
19,Cc1nnc(CN2CCCC(c3cc(C(N)=O)[nH]n3)C2)o1 (stereo not given),-6.189%
20,Cc1nc(-c2ccccc2)sc1C(=O)NCCNc1ncccn1,2.127%
21,COc1ccc(CNC(=O)CCc2nnc3ccccn3c2=O)cc1,126.1%
22,Cc1cccc(CN2C[C@@H]3[C@@H](C(=O)NCC(C)C)CCS(=O)(=O)[C@@H]3C2)c1.O=C(O)C(F)(F)F,114%
23,COCCN1CCO[C@@H]2CN(Cc3cc(OC)cc(OC)c3)C[C@@H]2C1.O=C(O)C(F)(F)F.O=C(O)C(F)(F)F,4.168%
24,CN1CCC(c2n[nH]c(=O)n2-c2cccc(Cl)c2)CC1,-11.2%
25,CN(C)c1cncc(C2CCN(CC3(O)CCCCC3)CC2)n1,90.17%

row,SMILES,Percent Effect
1,O=c1n(CC2CCCCO2)nc(CC2CCNCC2)n1-c1ccccc1 (stereo not given),26.34%
2,Cc1ccc(N2CC3(CCN(c4nccs4)C3)C2)nn1,-7.178%
3,CCO[C@@H]1C[C@H]2CN(Cc3ccc(C)o3)CCN2C1.O=C(O)C(F)(F)F.O=C(O)C(F)(F)F,-6.795%
4,CCOc1ccc(CCCC(=O)N2CCC(c3nnn[nH]3)CC2)cc1C,92.44%
5,COCCN1C[C@H]2CN(C(=O)C3CC3)CCN2C1=O,0.212%
6,CCCC(=O)NCc1cccc(C(=O)OC)c1,-9.94%
7,N#CCCN(CC1CCOC1)Cn1ccc(-c2ccccc2)n1 (stereo not given),-2.845%
8,O=C(CCC(F)(F)F)NCC1CCCS1 (stereo not given),-25.1%
9,Cc1nc(CN2CCC(CNC(=O)NCCC3CCC3)CC2)oc1C,-2e-14%
10,COCCOCC(=O)Nc1ccc(F)cc1C,92.33%
11,Cn1nnnc1SCCNC(=O)C1CCN(C(=O)C2CCCC2)CC1,4.852%
12,COCc1noc(C2(c3cccc(Cl)c3)CCOCC2)n1,-3.313%
13,Cc1csc(-c2ccc(NC(=O)N3CCOCC3)cc2)n1,9.555%
14,Cn1cnnc1-c1cncc(NCc2ccccc2Br)c1,9.077%
15,CCc1ccc(CN(C/C=C/c2ccccc2)CCOC)nc1,-1.399%
16,COCCc1noc(CN2CCCC2Cn2cc(C)cn2)n1 (stereo not given),0.3604%
17,O=C(CNCc1ccccc1Cn1cccn1)Nc1cnccn1,109.9%
18,Cc1cc(C(=O)Nc2nnn[nH]2)ccc1I,-9.005%
19,CCn1ccnc1CN1CCC(CNC(=O)c2ccc(C)nc2)C1 (stereo not given),-5.867%
20,Cn1cc(CN2CCc3nc4ccccc4c(=O)n3CC2)cn1,97.31%
21,O=C(NCCN1CCNC1=O)c1cc(-c2ccc(O)cc2)n[nH]1,6.287%
22,CCOCC(=O)N1CCC(CSCc2ccco2)CC1,4.494%
23,O=C(O)C(F)(F)F.c1ncn(Cc2cn3c(n2)CN(CC2CCCCC2)CC3)n1,-9.983%
24,CC(C)c1noc(C(C)N2CCC(c3nc4ccccc4[nH]3)CC2)n1 (stereo not given),10.92%
25,COC1CN(C(=O)COC(C)=O)CCC(=O)N(C)c2ccccc21 (stereo not given),92.83%
